Hits are enriched below; roughly 7.5% of the tested compounds scored in any of these assays.
ELG1 genotoxic: genotoxicity induction in ELG1-luciferase HEK293T cells. HEK293T ELG1-luciferase reporter, luminescence, 16 h. Potency, µM (doses to about 46 µM), most hits filed as activators. 330,000 tested, 1.3% active. AID 504466; note: nearly all actives have a fitted effect of over 60% in size
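Step 1: seed 2,000 HEK293T ELG1-luciferase cells per well. Step 2: add compound or DMSO, incubate 16 hr at 37 °C. Step 3: ONE-Glo, 30 min at room temperature, read luminescence.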
Rab9 promoter act: Rab9 promoter activation; Potency, µM (titrated, usually from 9.22 µM), hits mostly activators; Huh7 Rab9 promoter-luciferase reporter, luminescence, 24 h; 320,000 tested, 2.8% active; note: nearly all actives have a fitted effect of over 60% in size
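Cell-based reporter: Huh7 stable for Rab9 promoter-driven luciferase, plated in reduced-serum medium with 10% FBS at 1500 cells/well, compound-treated 24 h at 37 °C, luminescence read after 10 min reagent.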
SMN2 splice enh: enhancers of SMN2 splice variant expression; HEK293 SMN2-luciferase splicing reporter, luminescence, 30-36 h; Potency, µM (doses to about 46.1 µM), most hits filed as activators; 210,000 tested, 2.8% active; AID 1458; note: nearly all actives have a fitted effect of over 55% in size
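HEK293 cells carry an SMN2 minigene-luciferase reporter in which exon 7 inclusion puts luciferase in frame. Cells were seeded at 2000 cells/well, attached for 10-12 hours, then exposed to compounds for 30-36 hours at 37C before ONE-Glo luminescence.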
FLuc modulator: firefly luciferase modulation, counter-screen for miR-21 project; Potency, µM (series often up to 57.5 µM), hits mostly inhibitors; purified FLuc, Km substrates, luminescence inhibition; 360,000 tested, 6.9% active; P08659; note: nearly all actives have a fitted effect of over 55% in size
Target sequence (P08659 whole entry, looked up): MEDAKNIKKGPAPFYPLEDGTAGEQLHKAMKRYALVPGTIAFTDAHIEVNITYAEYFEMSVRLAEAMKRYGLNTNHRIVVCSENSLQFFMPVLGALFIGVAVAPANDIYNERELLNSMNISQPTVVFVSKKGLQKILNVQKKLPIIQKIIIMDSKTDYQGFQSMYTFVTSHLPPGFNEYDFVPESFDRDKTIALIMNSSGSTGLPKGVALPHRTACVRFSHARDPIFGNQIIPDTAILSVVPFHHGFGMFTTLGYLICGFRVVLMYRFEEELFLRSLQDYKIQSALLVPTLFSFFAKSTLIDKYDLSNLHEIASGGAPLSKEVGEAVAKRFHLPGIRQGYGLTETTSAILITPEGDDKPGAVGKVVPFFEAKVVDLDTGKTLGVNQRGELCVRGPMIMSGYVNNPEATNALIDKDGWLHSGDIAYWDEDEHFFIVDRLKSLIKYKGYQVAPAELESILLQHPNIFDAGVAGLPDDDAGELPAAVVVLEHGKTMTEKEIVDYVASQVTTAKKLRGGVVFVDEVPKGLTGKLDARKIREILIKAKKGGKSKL
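Biochemical qHTS of compounds, final roughly 60 µM downward over six points, against 10 nM purified firefly luciferase using Km concentrations of substrates (10 uM D-luciferin, 10 uM ATP) in Tris acetate pH 7.5 buffer; luminescence output.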
NPC1 prom act: activates the NPC1 promoter; Potency, µM (series often up to 9.22 µM), actives largely listed as activators; 320,000 tested, 2.4% active; Huh7 NPC1 promoter luciferase reporter, 24 h; note: nearly all actives have a fitted effect of over 60% in size
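Readout is luciferase luminescence, reflecting NPC1 promoter activation in stably transfected Huh7 cells after 24 h compound exposure at 37 °C in reduced-serum medium with 10% FBS.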
Each line names hits and unclear results; the compound was inactive in the other large screens. Calls come from the whole dose curve; as a rule, active = well fitted curve in the direction sought with a large enough effect; inconclusive = small, poorly fitted or top-dose-only effect, or another doubt; inactive = no such curve, though single readings can be large; an effect the other way counts as inactive or inconclusive.

CC(=O)c1c(C)nn(C(=O)c2cccs2)c1C	none
COc1ccc(CCN2CCCC(CN(C)C(=O)c3ccoc3)C2)cc1 (configuration not stated)	ELG1 genotoxic 16µM, Rab9 promoter act 2.2µM, FLuc modulator 15µM, NPC1 prom act 2.5µM (no result: SMN2 splice enh)
COc1cccc2cc(C(=O)NCCc3ccccc3)c(=O)oc12	ELG1 genotoxic inconclusive, FLuc modulator 10.7µM (no result: SMN2 splice enh)
Cc1nnc(N/N=C/c2ccc(Br)cc2)n1N	none (no result: SMN2 splice enh)
O=C(c1cc(-c2ccccc2O)on1)N1CCOCC1	ELG1 genotoxic 13µM, Rab9 promoter act inconclusive, FLuc modulator 12µM, NPC1 prom act inconclusive (no result: SMN2 splice enh)
COc1ccc(CC(=O)Nc2ccc(-c3cn4ccccc4n3)cc2)cc1OC	ELG1 genotoxic inconclusive, FLuc modulator 17µM
Cc1nn(C)cc1CNC(=O)c1cccc(Cl)c1	none
Cc1cc(C)cc(-n2c(SCC(=O)NCc3ccc(F)cc3)nc3c([nH]c4ccccc43)c2=O)c1	none (no result: ELG1 genotoxic, Rab9 promoter act, SMN2 splice enh, NPC1 prom act)
CCSc1nnc(NC(=O)c2cccnc2Cl)s1	ELG1 genotoxic inconclusive, SMN2 splice enh 17.8µM, FLuc modulator inconclusive
CC(C)(C)c1ccc(C(=O)NC(=S)NCc2ccco2)cc1	FLuc modulator 19µM (no result: SMN2 splice enh)
Cc1cccc(C2Nc3cccc4cccc(c34)N2)c1	FLuc modulator 21.3µM, NPC1 prom act inconclusive (no result: SMN2 splice enh)
O=[N+]([O-])c1nn(-c2ccc3c(c2)OCCO3)n(O)c1=NCCCO	Rab9 promoter act 2µM, NPC1 prom act inconclusive
COc1ccc(S(=O)(=O)Nc2ccc3oc4ncccc4c(=O)c3c2)cc1OC	none (no result: SMN2 splice enh)
Cc1ccc2cc3c(nc2c1)N(Cc1ccco1)CC3	ELG1 genotoxic inconclusive, FLuc modulator 19µM
CC(C)(C)c1ccc(C(=O)NNC(=S)NCC2CCCO2)cc1 (configuration not stated)	none
CC1CCCN(C(=O)CNC(=O)c2cccs2)C1 (configuration not stated)	Rab9 promoter act inconclusive, FLuc modulator inconclusive, NPC1 prom act 3.98µM (no result: SMN2 splice enh)
COc1ccc(C(=O)NNC2=NC(C)(C)Cc3cc(C)c(C)cc32)cc1	none
CCCN(C(=O)Cc1nc(N)n[nH]1)C1(C(=O)Nc2ccccc2C)CCCCC1	none
COc1ccc(NS(=O)(=O)c2cc(NC(=O)c3ccccc3F)ccc2N2CCCC2)cc1	none (no result: SMN2 splice enh)
CC(=O)N1CCC2(CC1)C/C(=N\NC(=S)Nc1ccccc1C)c1cc(O)ccc1O2	FLuc modulator inconclusive
Cn1c(O)c(N=Nc2ccccc2[N+](=O)[O-])c2ccccc21	ELG1 genotoxic inconclusive, Rab9 promoter act inconclusive, FLuc modulator inconclusive, NPC1 prom act 3.5µM (no result: SMN2 splice enh)
CC(C)c1ccc(C(O)Cc2nc3ccccc3n2C)cc1 (configuration not stated)	ELG1 genotoxic inconclusive, Rab9 promoter act 4µM, FLuc modulator 9.5µM, NPC1 prom act inconclusive (no result: SMN2 splice enh)
CCOC(=O)CN1C(=O)S/C(=C/c2ccc3c(c2)n(C)c(=O)n3C)C1=O	ELG1 genotoxic 21µM, SMN2 splice enh 16µM, FLuc modulator inconclusive
Cc1nc(NC(=O)c2c(-c3ccccc3Cl)noc2C)sc1C	none (no result: SMN2 splice enh)
O=C(CSc1nnnn1-c1ccc(Cl)cc1)NC(=O)Nc1ccc2c(c1)OCCO2	Rab9 promoter act inconclusive, SMN2 splice enh inconclusive, FLuc modulator inconclusive, NPC1 prom act inconclusive
Cc1cccc(C)c1NC(=O)CN(C)c1ccc(C(F)(F)F)cn1	none
O=C(CSc1nc2ccccc2[nH]1)Nc1ccc2c(c1)OCCO2	Rab9 promoter act inconclusive, FLuc modulator 8.5µM
Cc1ccccc1C(=O)O/N=C(\N)c1cccc([N+](=O)[O-])c1	ELG1 genotoxic inconclusive, Rab9 promoter act 4.5µM, SMN2 splice enh inconclusive, FLuc modulator 0.6µM, NPC1 prom act inconclusive
C(=N\Nc1nc2ccccc2[nH]1)/c1cccs1	ELG1 genotoxic inconclusive, Rab9 promoter act 4µM, FLuc modulator 3.8µM, NPC1 prom act 3.2µM (no result: SMN2 splice enh)
O=C(Cn1ncc2c([nH]c3ccccc32)c1=O)NCCc1ccccc1	none (no result: SMN2 splice enh)
Cc1cc(C)c2c(CN3CCCCC3C)cc(=O)oc2c1 (configuration not stated)	none (no result: SMN2 splice enh)
COc1ccc(-c2cc(-c3ccccc3)nc3ncnn23)cc1	none
